Source: PubChem BioAssay (Tox21)
Values joined by “and” are separate entries in the source; they are usually repeats but may differ in a detail not shown here. Identical values can stand only once. Results filed as inconclusive are left out. A structure can be active in one record and inactive in another. Active and inactive are the calls of the source. Unless noted, the call rests on the fitted dose curve.

What was measured:
[1] = Nuclear factor erythroid 2-related factor 2/antioxidant responsive element (Nrf2/ARE) small molecule agonists: qHTS cell viability counter screen in human keratinocytes (AID 1919968; active means well fitted curve in the direction sought with a large enough effect in the repeat runs; an effect the other way counts as inactive or inconclusive; further: nearly all actives have a fitted effect of over 55% in size)
How it was run: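 Seed 1,500 KeratinoSens cells per well, then incubate 5 h at 37 C/5% CO2. Add compounds in DMSO and incubate 23 h. Add CellTiter-Fluor, wait 1 h and read fluorescence.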

[2] = Nuclear factor erythroid 2-related factor 2/antioxidant responsive element (Nrf2/ARE) small molecule agonists: luciferase reporter gene qHTS assay in human keratinocytes (AID 1919969); further: nearly all actives have a fitted effect of over 35% in size; further: potency means the concentration at half of the fitted maximal effect
[3] = target: Gonadotropin-releasing hormone receptor (Homo sapiens) (UniProt P30968); assay: Human gonadotropin-releasing hormone receptor (GnRHR) small molecule agonists, calcium flux assay in GnRHR-HEK293 cells (AID 1920063); further: nearly all actives have a fitted effect of over 35% in size
How it was run: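 Cells: HEK293 stably expressing human GnRHR. Steps: overnight (18 h) culture, 1 h calcium dye loading at 37 C, compound addition, kinetic fluorescence read at 480/540 nm. Each compound tested at 15 concentrations in triplicate.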

[4] = target: KiSS-1 receptor (Homo sapiens) (UniProt Q969F8); assay: Human kisspeptin (KISS1R) small molecule agonists, calcium flux assay in KISS1R-HEK293 cells (AID 1920064; active means well fitted curve in the direction sought with a large enough effect in the repeat runs; an effect the other way counts as inactive or inconclusive)
How it was run: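 Cells plated and incubated 18 h; dye added, 1 h at 37 C; compounds in DMSO pinned in; signal read at 480/540 nm every second for 3 min. Each compound tested at 15 concentrations in triplicate.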

[5] = G protein-coupled receptor (GPCR) small molecule agonists, calcium flux assay: HEK293 wild type cell line counter screen (AID 1920065)
How it was run: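 Counter-screen of the Tox21 10K library for non-specific calcium release: dye-loaded cells received compounds in DMSO and were monitored by kinetic fluorescence (480/540 nm, 3 min). Fifteen concentrations, run in triplicate.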

[6] = p53 small molecule agonists, cell-based qHTS assay with human liver microsomes (AID 1963577);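 further: p53 response element beta-lactamase reporter cells with liver microsomes plus NADPH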
How it was run: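 Steps: plate p53RE-bla cells, incubate 5 h at 37 C; add compound in DMSO; add microsomes (0.5 mg/mL final) and NADPH (0.5 mg/mL final); incubate 16 h at 37 C; add LiveBLAzer, 2 h RT; read fluorescence.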

[7] = p53 small molecule agonists, cell-based qHTS assay with rat liver microsomes (AID 1963578); further: potency means the concentration at half of the fitted maximal effect
How it was run: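 Metabolic activation is supplied by rat liver microsomes with NADPH (each 0.5 mg/mL final). p53RE-bla cells incubate with compound 16 h at 37 C; reporter activity is measured by LiveBLAzer fluorescence.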

[8] = p53 small molecule agonists, cell-based qHTS assay with human liver microsomes: qHTS cell viability counter screen (AID 1963579); further: nearly all actives have a fitted effect of over 45% in size
How it was run: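 After the 460/530 nm beta-lactamase read, CellTiter-Glo was added to the same wells and luminescence measured after 30 min at room temperature, giving viability of p53RE-bla cells treated 16 h with compounds plus microsomes and NADPH.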

[9] = p53 small molecule agonists, cell-based qHTS assay with rat liver microsomes: qHTS cell viability counter screen (AID 1963580); further: nearly all actives have a fitted effect of over 45% in size
How it was run: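 Viability is assessed in parallel with the p53 reporter read: HCT-116 p53RE-bla cells receive compounds plus rat microsomes and NADPH (0.5 mg/mL final apiece), incubate 16 h at 37 C, and then CellTiter-Glo luminescence is recorded.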

[10] = p53 small molecule agonists, cell-based qHTS assay: qHTS cell viability counter screen (AID 1963581); further: nearly all actives have a fitted effect of over 45% in size
How it was run: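 Cells: HCT-116 with p53 response element-driven beta-lactamase. Treatment: 16 h, 37 C, compounds in DMSO. Read: CellTiter-Glo luminescence after 30 min RT.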

[11] = p53 small molecule agonists, cell-based qHTS assay (AID 1963582; active means well fitted activation curve with a large enough effect in the signal ratio in the repeat runs, not every such curve was filed as active; the % refers to the signal ratio)
How it was run: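 Quantitative HTS in p53RE-bla cells: after a 5 h settling period, compounds delivered in DMSO were left on cells for 16 h at 37 C, and reporter induction was measured as fluorescence following 2 h substrate loading.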

[12] = target: 5-hydroxytryptamine receptor 2A (Homo sapiens) (UniProt P28223); assay: 5-hydroxytryptamine receptor 2A (HTR2A) small molecule antagonists, cell-based qHTS assay (AID 1963586); further: nearly all actives have a fitted effect of over 45% in size; further: potency means the concentration at half of the fitted maximal effect
How it was run: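 Antagonist-mode intracellular calcium assay: DOI (4 nM) added after 5 min compound pre-incubation at room temperature to dye-loaded HTR2A-CHO cells. Fluorescence followed for 3 min, sampled every second.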

[13] = target: 5-hydroxytryptamine receptor 2A (Homo sapiens) (UniProt P28223); assay: 5-hydroxytryptamine receptor 2A (HTR2A) small molecule agonists, cell-based qHTS assay (AID 1963587); further: nearly all actives have a fitted effect of over 30% in size
How it was run: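 CHO cells stably expressing human HTR2A, plated 18 h, loaded with calcium dye 1 h at 37 C. Agonist mode: compounds added and intracellular calcium fluorescence recorded kinetically for 2 min at 1 sec intervals.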

[14] = target: Muscarinic acetylcholine receptor M1 (Homo sapiens) (UniProt P11229); assay: Cholinergic receptor muscarinic 1 (CHRM1) small molecule antagonists, cell-based qHTS assay (AID 1963588); further: nearly all actives have a fitted effect of over 40% in size; further: potency means the concentration at half of the fitted maximal effect
How it was run: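 CHRM1-CHO calcium-flux assay, antagonist mode. Cells were seeded 18 h, dye-loaded 1 h at 37 C and given compound for 5 min at RT, then acetylcholine was added at 50nM. FDSS fluorescence was read 3 min; 15 concentrations, three runs.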

[15] = target: Muscarinic acetylcholine receptor M1 (Homo sapiens) (UniProt P11229); assay: Cholinergic receptor muscarinic 1 (CHRM1) small molecule agonists, cell-based qHTS assay (AID 1963589); further: nearly all actives have a fitted effect of over 35% in size
How it was run: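 Agonist-mode qHTS in CHO cells stably carrying human muscarinic M1. Intracellular calcium is tracked by fluorescence every second after compound transfer; each compound runs at 15 concentrations in three independent runs.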

[16] = cAMP Responsive Elements (CRE) small molecule agonists, cell-based qHTS assay (AID 1963590)
How it was run: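 Agonist mode qHTS in CRE-bla HEK 293T cells: compounds dosed from DMSO for 3 h at 37 C/5% CO2, followed by LiveBLAzer B/G FRET substrate for 2 h at room temperature.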

[17] = cAMP Responsive Elements (CRE) small molecule antagonists, cell-based qHTS assay (AID 1963591; active means well fitted inhibition curve with a large enough effect in the signal ratio in the repeat runs, not every such curve was filed as active; the % refers to the signal ratio)
How it was run: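 Antagonist mode: test compounds are co-incubated with the adenylyl cyclase activator NKH477 (0.25 uM final) on CRE-bla HEK293T cells for 3 h at 37 °C, followed by LiveBLAzer substrate loading.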

[18] = target: Beta-2 adrenergic receptor (Homo sapiens) (UniProt P07550); assay: Adrenergic beta2 receptor (ADRB2) small molecule antagonists, cell-based qHTS assay (AID 1963592); further: series mostly up to about 92 µM; nearly all actives have a fitted effect of over 50% in size
How it was run: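 Cells (CHO, stable ADRB2 overexpression) incubated 18-20hr at 37C; compounds added from DMSO; agonist mix (1nM isoproterenol, 100uM IBMX, 25uM Ro-20-1724) added; 0.5hr RT; d2-cAMP and anti-cAMP-cryptate added; 1hr RT; 665/615 nm read.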

[19] = target: D(2) dopamine receptor (Homo sapiens) (UniProt P14416); assay: Dopamine D2 receptor (DRD2) small molecule agonists, cell-based qHTS assay (AID 1963594); further: nearly all actives have a fitted effect of over 35% in size
How it was run: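 HEK293 cells stably expressing human DRD2, pre-treated with PDE inhibitor Ro20-1724 (0.1 mM final) and compound 10 min at room temperature, then stimulated with NKH477 (200nM […]) for 30 min. cAMP read by HTRF (665/620 nm).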

[20] = target: D(2) dopamine receptor (Homo sapiens) (UniProt P14416); assay: Dopamine D2 receptor (DRD2) small molecule antagonists, cell-based qHTS assay (AID 1963595; active means well fitted inhibition curve with a large enough effect in the signal ratio in the repeat runs, with a control signal flat; the % refers to the signal ratio)
How it was run: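 Stable D2 receptor HEK293 line, 24 h after seeding. Compound preincubated 10 min, then quinpirole (12 nM) with forskolin analogue NKH477 (200 nM), 30 min, room temperature. Detection by time-resolved FRET of cAMP.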

Measured: Potency

Sequence of KiSS-1 receptor (Homo sapiens) (Q969F8 whole entry, looked up): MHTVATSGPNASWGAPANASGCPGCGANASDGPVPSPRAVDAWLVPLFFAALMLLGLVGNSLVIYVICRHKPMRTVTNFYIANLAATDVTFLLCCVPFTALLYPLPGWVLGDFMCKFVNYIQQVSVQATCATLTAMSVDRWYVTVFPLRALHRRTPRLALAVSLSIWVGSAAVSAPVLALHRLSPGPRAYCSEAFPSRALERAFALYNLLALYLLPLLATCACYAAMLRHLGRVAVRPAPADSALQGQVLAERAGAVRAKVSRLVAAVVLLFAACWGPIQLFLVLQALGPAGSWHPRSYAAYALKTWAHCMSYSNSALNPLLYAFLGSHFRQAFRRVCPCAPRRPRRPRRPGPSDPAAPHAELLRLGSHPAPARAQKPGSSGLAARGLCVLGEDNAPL
Sequence of Muscarinic acetylcholine receptor M1 (Homo sapiens) (P11229 whole entry, looked up): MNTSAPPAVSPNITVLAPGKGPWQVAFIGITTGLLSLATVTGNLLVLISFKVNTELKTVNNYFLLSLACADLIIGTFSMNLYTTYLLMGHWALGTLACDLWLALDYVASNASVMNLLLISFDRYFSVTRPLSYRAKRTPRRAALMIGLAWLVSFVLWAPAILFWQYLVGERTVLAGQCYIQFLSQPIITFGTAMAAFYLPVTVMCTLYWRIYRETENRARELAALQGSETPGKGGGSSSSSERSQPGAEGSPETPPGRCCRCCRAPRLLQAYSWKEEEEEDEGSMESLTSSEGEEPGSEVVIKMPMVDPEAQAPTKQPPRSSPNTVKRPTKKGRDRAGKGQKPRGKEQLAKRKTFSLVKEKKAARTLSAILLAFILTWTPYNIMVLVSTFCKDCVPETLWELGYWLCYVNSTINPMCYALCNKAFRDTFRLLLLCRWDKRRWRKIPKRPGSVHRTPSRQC
Sequence of D(2) dopamine receptor (Homo sapiens) (P14416 whole entry, looked up): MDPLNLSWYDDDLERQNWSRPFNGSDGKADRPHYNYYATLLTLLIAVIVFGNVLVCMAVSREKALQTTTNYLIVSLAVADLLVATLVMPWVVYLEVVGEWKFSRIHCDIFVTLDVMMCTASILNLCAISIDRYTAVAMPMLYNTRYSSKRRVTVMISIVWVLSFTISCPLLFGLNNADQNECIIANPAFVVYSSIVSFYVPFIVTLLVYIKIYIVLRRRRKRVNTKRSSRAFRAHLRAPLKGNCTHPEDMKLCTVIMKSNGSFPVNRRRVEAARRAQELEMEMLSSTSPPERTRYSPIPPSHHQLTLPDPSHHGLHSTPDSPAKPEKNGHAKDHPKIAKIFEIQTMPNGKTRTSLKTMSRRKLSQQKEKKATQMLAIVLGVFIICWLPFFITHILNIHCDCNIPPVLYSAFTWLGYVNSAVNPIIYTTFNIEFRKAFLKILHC
Sequence of Beta-2 adrenergic receptor (Homo sapiens) (P07550 whole entry, looked up): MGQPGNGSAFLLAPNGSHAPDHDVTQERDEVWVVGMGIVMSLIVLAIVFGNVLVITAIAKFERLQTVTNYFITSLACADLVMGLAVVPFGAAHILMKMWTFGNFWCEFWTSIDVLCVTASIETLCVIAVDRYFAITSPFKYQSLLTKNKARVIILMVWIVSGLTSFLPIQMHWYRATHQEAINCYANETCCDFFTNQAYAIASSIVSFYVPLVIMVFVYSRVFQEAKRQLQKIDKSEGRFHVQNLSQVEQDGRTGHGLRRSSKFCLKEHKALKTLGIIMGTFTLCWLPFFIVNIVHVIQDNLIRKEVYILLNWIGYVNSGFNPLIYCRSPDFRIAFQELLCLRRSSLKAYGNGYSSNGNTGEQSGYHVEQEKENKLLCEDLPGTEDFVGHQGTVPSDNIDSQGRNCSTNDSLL
Sequence of Gonadotropin-releasing hormone receptor (Homo sapiens) (P30968 whole entry, looked up): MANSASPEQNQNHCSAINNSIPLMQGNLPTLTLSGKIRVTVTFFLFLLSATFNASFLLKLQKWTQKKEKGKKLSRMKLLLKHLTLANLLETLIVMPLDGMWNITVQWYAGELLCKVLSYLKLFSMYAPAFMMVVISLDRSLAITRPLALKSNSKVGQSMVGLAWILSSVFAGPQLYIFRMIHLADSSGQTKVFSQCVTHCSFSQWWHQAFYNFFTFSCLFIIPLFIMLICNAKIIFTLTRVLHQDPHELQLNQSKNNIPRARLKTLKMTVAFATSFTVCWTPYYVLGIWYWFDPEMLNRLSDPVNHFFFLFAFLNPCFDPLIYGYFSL
Sequence of 5-hydroxytryptamine receptor 2A (Homo sapiens) (P28223 whole entry, looked up): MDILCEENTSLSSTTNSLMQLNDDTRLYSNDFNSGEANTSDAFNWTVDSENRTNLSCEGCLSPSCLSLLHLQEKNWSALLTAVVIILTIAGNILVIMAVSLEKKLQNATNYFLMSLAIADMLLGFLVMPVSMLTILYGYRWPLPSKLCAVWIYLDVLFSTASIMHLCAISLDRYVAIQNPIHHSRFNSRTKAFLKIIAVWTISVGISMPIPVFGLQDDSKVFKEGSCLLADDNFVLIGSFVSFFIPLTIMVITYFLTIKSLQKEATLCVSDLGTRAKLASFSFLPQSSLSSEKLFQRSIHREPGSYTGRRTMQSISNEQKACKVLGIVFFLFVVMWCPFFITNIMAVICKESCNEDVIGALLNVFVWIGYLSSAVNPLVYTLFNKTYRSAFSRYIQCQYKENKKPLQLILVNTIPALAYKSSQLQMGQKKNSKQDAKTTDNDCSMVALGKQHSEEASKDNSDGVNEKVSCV

CNC(=O)N(C)c1nnc(C(C)(C)C)s1
inactive: [1] | [2] | [3] | [4] | [5] | [6] | [7] | [8] | [9] | [10] | [11] | [12] | [13] | [14] | [15] | [16] | [17] | [18] | [19] | [20]

COc1ccc(C=O)cc1
inactive: [1] | [2] | [3] | [4] | [5] | [6] | [7] | [8] | [9] | [10] | [11] | [12] | [13] | [14] | [15] | [16] | [17] | [18] | [19] | [20]

Cl/C=C\CCl
inactive: [1] | [2] | [3] | [4] | [5] | [6] | [7] | [8] | [9] | [10] | [11] | [12] | [13] | [14] | [15] | [16] | [17] | [18] | [19] | [20]

CCCCCCCCSC(=O)Oc1cc(Cl)nnc1-c1ccccc1
inactive: [1] | [2] | [3] | [4] | [5] | [6] | [7] | [8] | [9] | [10] | [11] | [12] | [13] | [14] | [15] | [16] | [17] | [18] | [19] | [20]

CN1CCC(N(Cc2ccccc2)c2ccccc2)CC1
inactive: [1] | [2] | [3] | [4] | [5] | [6] | [7] | [8] | [9] | [10] | [11] | [13] | [15] | [16] | [17] | [18] | [19] | [20]
active: [12] 2.59 µM | [14] 0.365 µM

CCSC(=O)N1CCCCCC1
inactive: [1] | [3] | [4] | [5] | [6] | [8] | [9] | [10] | [11] | [12] | [13] | [14] | [15] | [16] | [17] | [18] | [19] | [20]
active: [7] 4.99 µM and 2.57 µM
37.5 µM (active) and inactive: [2]

C[C@H]1O[C@H](OC2[C@@H](O)[C@@H](O)C(O)[C@H](O)[C@H]2O)[C@@H](N)C[C@@H]1N=C(N)C(=O)O (some centres undefined)
inactive: [1] | [2] | [3] | [4] | [5] | [6] | [7] | [8] | [9] | [10] | [11] | [12] | [13] | [14] | [15] | [16] | [17] | [18] | [19] | [20]

ClC(Cl)(Cl)C(Cl)(Cl)Cl
inactive: [1] | [2] | [3] | [4] | [5] | [6] | [7] | [8] | [9] | [10] | [11] | [12] | [13] | [14] | [15] | [16] | [17] | [18] | [19] | [20]

CCOP(OCC)OCC
inactive: [1] | [2] | [3] | [4] | [5] | [6] | [7] | [8] | [9] | [10] | [11] | [12] | [13] | [14] | [15] | [16] | [17] | [18] | [19]

COS(=O)(=O)c1ccc(C)cc1
inactive: [1] | [2] | [3] | [4] | [5] | [6] | [7] | [8] | [9] | [10] | [11] | [12] | [13] | [14] | [15] | [16] | [17] | [18] | [19] | [20]

CCC(Br)(CC)C(=O)NC(N)=O
inactive: [1] | [2] | [3] | [4] | [5] | [6] | [7] | [8] | [9] | [10] | [11] | [12] | [13] | [14] | [15] | [17] | [18] | [19] | [20]

Nc1ccccc1Cl
inactive: [1] | [2] | [3] | [4] | [5] | [6] | [7] | [8] | [9] | [10] | [11] | [12] | [13] | [14] | [15] | [16] | [18] | [20]

COC(=O)[C@@H](N)CCCN/C(N)=N/[N+](=O)[O-]
inactive: [1] | [2] | [3] | [4] | [5] | [6] | [7] | [8] | [9] | [10] | [11] | [12] | [13] | [14] | [15] | [16] | [17] | [18] | [19] | [20]

C=CCCC#N
inactive: [1] | [2] | [3] | [4] | [5] | [6] | [7] | [8] | [9] | [10] | [11] | [12] | [13] | [14] | [15] | [16] | [18] | [19] | [20]

N#CC(Cl)(Cl)Cl
inactive: [1] | [2] | [3] | [4] | [5] | [6] | [7] | [8] | [9] | [10] | [11] | [12] | [13] | [14] | [15] | [16] | [17] | [19] | [20]
